# PubChem BioAssay (NCATS)
# Records with an inconclusive call do not appear. Entries that show only a call come without a potency. Activity calls are given as the source filed them. Calls come from the whole dose curve; as a rule, active = well fitted inhibition curve with a large enough effect; inconclusive = small, poorly fitted or top-dose-only effect; inactive = flat fitted curve, though single readings scatter.
# Tested on: P94_40
# Test: qHTS profiling for inhibitors of Plasmodium falciparum proliferation (AID 504749); note: nearly all actives have a fitted effect of over 60% in size
# Settings: P. falciparum in erythrocytes, SYBR Green DNA, 72 h; series mostly up to 28.7 µM
# In short: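 Infected RBCs, 0.3% parasitemia/2.5% Hct final; cpd 72 h, 37 C, 5% CO2; lysis buffer with saponin/triton/SYBR Green I, o/n RT dark; FI 485/535; norm. to artemisinin (0.29 uM) and DMSO.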
# Potency is the fitted concentration of half-maximal effect.
row,SMILES,Potency
1,OCCN1CC(O)C(O)C(O)C1CO (configuration not stated),inactive
2,COc1cc2c(cc1O)CCN[C@@]21CS[C@H]2c3c(OC(C)=O)c(C)c4c(c3C(COC1=O)N1C2C2c3c(cc(C)c(OC)c3O)CC([C@@H]1O)N2C)OCO4 (some centres not stated),0.0009 µM (active)
3,CC(CCC(=O)O)C1CCC2C3C(=O)C[C@@H]4CC(=O)CC[C@@]4(C)C3CC(=O)[C@]12C (some centres not stated),inactive
4,C[n+]1c2cc(N)ccc2cc2ccc(N)cc21,0.631 µM (active)
5,O=C(OC[C@@H]1O[C@@](O)(COC(=O)c2cccnc2)[C@H](OC(=O)c2cccnc2)[C@H]1OC(=O)c1cccnc1)c1cccnc1,inactive
6,O=[N+]([O-])O[C@H]1CO[C@H]2[C@@H]1OC[C@H]2O,inactive
7,COc1cccc(OC)c1C(=O)NC1C(=O)N2C1SC(C)(C)C2C(=O)O (configuration not stated),inactive
8,NC[C@@H]1O[C@H](OC2[C@@H](CO)O[C@@H](OC3[C@H](O)[C@H](N)C[C@H](N)[C@H]3OC3O[C@H](CO)[C@@H](O)[C@H](O)[C@@H]3N)[C@H]2O)C(N)[C@H](O)[C@@H]1O (some centres not stated),inactive
9,Cc1ccc(S(=O)(=O)NC(=O)NC(C)Cc2ccccc2)cc1 (configuration not stated),inactive
10,OCCOC[C@H]1O[C@H](OCCO)[C@H](OCCO)[C@@H](OCCO)[C@@H]1OCCO (tested in a mixture with another compound),inactive
11,C[S+](C)CC[C@H](N)C(=O)O,inactive
12,CC[C@@H]1/C=C(\C)C[C@H](C)C[C@H](OC)[C@H]2O[C@@](O)(C(=O)C(=O)N3CCCC[C@H]3C(=O)O[C@H](/C(C)=C/[C@@H]3CC[C@H](Cl)[C@H](OC)C3)[C@H](C)[C@@H](O)CC1=O)[C@H](C)C[C@@H]2OC,inactive
